PubChem BioAssay (NCI)
About 79,000 compounds went through this panel and 15% of them were active in at least one assay; those are over-represented in the sample as a whole. Rule as the data show it: active = growth inhibition above about 70%; inactive = the rest.

Legend:
[1] = NCI Yeast Anticancer Drug Screen. Data for the rad50 strain (AID 155);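 also: 0% = growth of vehicle-only cultures of the same strain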; settings: S. cerevisiae rad50 strain growth inhibition; at 50.0 µM; hits give high values
Procedure, shortened: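 Readout: growth inhibition relative to vehicle-treated cultures. Compound exposure was carried out in a genetically defined yeast strain deficient in DNA damage repair.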

[2] = NCI Yeast Anticancer Drug Screen. Data for the mec2-1 strain (AID 157); settings: S. cerevisiae mec2-1 strain, at 50.0 µM, hits give high values
Procedure, shortened: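 Test agents were screened against the mec2-1 yeast strain, with defined DNA repair or cell cycle alteration. Growth was scored as inhibition against vehicle-only controls.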

[3] = NCI Yeast Anticancer Drug Screen. Data for the sgs1 mgt1 strain (AID 161);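 also: 0% = growth of cultures given vehicle only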; settings: S. cerevisiae sgs1 mgt1 strain, at 50.0 µM, hits give high values
Procedure, shortened: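 Read-out: growth inhibition vs vehicle controls. Cells: mutant yeast strain deficient in DNA damage repair.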

[4] = NCI Yeast Anticancer Drug Screen. Data for the cln2 rad14 strain (AID 165);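 also: 0% = growth equal to vehicle treated cultures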; settings: S. cerevisiae cln2 rad14 strain, at 50.0 µM, hits give high values
Procedure, shortened: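 Growth of compound-exposed yeast (cln2 rad14 genotype) measured and expressed as inhibition relative to vehicle.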

[5] = NCI Yeast Anticancer Drug Screen. Data for the bub3 strain (AID 167); settings: S. cerevisiae bub3 mutant strain, at 50.0 µM, hits give high values
Procedure, shortened: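 Readout: yeast growth inhibition, expressed relative to vehicle-only wells. The test organism is a mutant strain from a panel with lesions in DNA repair or checkpoint genes.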

[6] = NCI Yeast Anticancer Drug Screen. Data for the mlh1 rad18 strain (AID 175); settings: S. cerevisiae mlh1 rad18 strain growth inhibition; at 50.0 µM; hits give high values
Procedure, shortened: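 In this whole-cell yeast screen, a strain with altered DNA damage repair is challenged with compound, and its growth is measured against matched vehicle-treated controls.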

Measured: growth inhibition

O=C1C(N=Nc2ccc(S(=O)(=O)Nc3ccccn3)cc2)C(=O)N(c2ccccc2)C(=S)N1c1ccccc1
inactive: [1] 8.8% | [2] 6.1% | [3] 8.25% | [4] 18.3% | [5] -1.25% | [6] 23.6%

CCCCCCC1CCCCC1
inactive: [1] -35% | [2] -41.7% | [3] -29% | [4] 19.9% | [5] -28.8% | [6] -20%

O=C1NC(=O)N2CC(CI)OC2C1c1ccccc1 (stereo unspecified)
inactive: [1] 0.25% | [2] 12.8% | [3] 10.2% | [4] 6.55% | [5] -6.6% | [6] 11.4%

COc1ccccc1Oc1ccccc1
inactive: [1] -20.7% | [2] -61.3% | [3] -8.6% | [4] 13.6% | [5] -34% | [6] 20.8%

Cn1c(=O)sc2ccccc21
inactive: [1] 19.4% | [2] -18.2% | [3] 14.3% | [4] 15.1% | [5] -8.8% | [6] 25.6%

Cc1ccc(-n2cnc(C(=N)C#N)c2N)cc1
inactive: [1] -15.6% | [2] -31.7% | [3] -10% | [4] -12.1% | [5] 9.55% | [6] -13.1%

O=[N+]([O-])c1ccc(/C(=N/Nc2ccccc2)c2ccc(Cl)cc2)cc1
inactive: [1] 13.2% | [2] 2.1% | [3] 1.65% | [4] -14.1% | [5] 9.8% | [6] 4.1%

CN1CCC2c3c([nH]c4ccccc34)C(C)(C)OC2C1 (stereo unspecified)
inactive: [1] -11.9% | [2] -35.9% | [3] -33.6% | [4] 9.2% | [5] -24.6% | [6] 6.65%

CC1CCC(O)C(C(O)CC2CC(=O)NC(=O)C2)C1 (stereo unspecified)
inactive: [1] 23.3% | [2] -3.3% | [3] 5.4% | [4] -21.7% | [5] 4% | [6] 3.45%

COc1ccc(C(c2c(O)c3ccccc3n(C)c2=O)c2c(O)c3ccccc3n(C)c2=O)cc1
inactive: [1] -39% | [2] -19.3% | [3] -25.9% | [4] -33.5% | [5] 1.1% | [6] -35.1%

CC(=O)c1ccc(NC(N)=O)cc1
inactive: [1] 2.15% | [2] -10.4% | [3] 5.3% | [4] -8.1% | [5] -7.15% | [6] -12.5%

CC(=O)Oc1ccccc1Cl
inactive: [1] 18.1% | [2] 31.5% | [3] 25.9% | [4] 13.3% | [5] 19.1% | [6] 16.8%

CC(=O)OC1CCC2(C)C(CCC3C2CCC2(C)C(C(C)=O)CCC32)C1 (stereo unspecified)
inactive: [1] 4.25% | [2] -9.05% | [3] 2.35% | [4] -11.9% | [5] 10.4% | [6] 14.9%

CC(N)CCCO (stereo unspecified)
inactive: [1] -5.15% | [2] -5.5% | [3] 0.75% | [4] 10.3% | [5] -2.05% | [6] -2.05%

c1ccc(-c2c(-c3ccc4c(c3)OCO4)c(-c3ccc4c(c3)OCO4)c(-c3ccccc3)c3ccccc23)cc1
inactive: [1] 32.4% | [2] 20.6% | [3] 19.8% | [4] 28.2% | [5] -1.95% | [6] 23.4%

O=C1C(Cc2ccccc2)C(=O)N2c3ccccc3C=CC2N1c1ccccc1 (stereo unspecified)
inactive: [1] 13.2% | [2] 13.7% | [3] 4.6% | [4] 0.55% | [5] -10% | [6] 8.45%

O=c1/c(=C\c2ccccc2Cl)sc2n1CCN=2
inactive: [1] 22.2% | [2] 5.8% | [3] 4.9% | [4] 15.4% | [5] 11.3% | [6] 24.9%

c1ccc(N(c2ccccc2)C(c2ccccc2)(c2ccccc2)c2ccccc2)cc1
inactive: [1] 12.6% | [2] -2.65% | [3] 1.1% | [4] -36.3% | [5] -0.85% | [6] 7.85%

CCCCCCCCCc1ccc(OCCOC(=O)OCCOc2ccc(CCCCCCCCC)cc2)cc1
inactive: [1] 40.9% | [2] -21.9% | [3] 16% | [4] 13.8% | [5] 4.4% | [6] 31.6%

CCN(CC)CC(O)Cn1cnc2c(SC)ncnc21 (stereo unspecified)
inactive: [1] -0.75% | [2] 0.6% | [3] -2.95% | [4] 5.5% | [5] 4.5% | [6] -1.9%

OC12c3ccccc3C1CCCCCC21OCCCO1 (stereo unspecified)
inactive: [1] -9.4% | [2] -27.8% | [3] -31.8% | [4] -17.4% | [5] -8.4% | [6] -19.9%
